# Results taken from PubChem BioAssay (NCATS).
# Results filed as inconclusive are left out. A call without a number means that no potency is given here. Calls of active or inactive are those of the source. Unless noted, the call rests on the fitted dose curve; in most records, active means well fitted curve in the direction sought with a large enough effect; inconclusive means small, poorly fitted or top-dose-only effect, or another doubt; inactive means no such curve, though single readings can be large; an effect the other way counts as inactive or inconclusive.
# What was measured:
# Furin (Homo sapiens) = Furin (Homo sapiens) (UniProt P09958); assay: Furin counterscreen qHTS for Zika virus inhibitors (AID 1347149); further: nearly all actives have a fitted effect of over 70% in size; further: potency means the concentration at half of the fitted maximal effect;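 on activity change, negative = inhibition: purified recombinant full-length human furin enzyme at 5 nM; fluorescence gain from furin cutting a BOC-RVRR-AMC peptide substrate over 15 min; top concentration of the series differs between compounds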
# Procedure, shortened: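 Counterscreen measures cleavage of 2 microM BOC-RVRR-AMC, below its ~15 microM Km, by 5 nM full-length human furin at pH 7.0 after a 15-min compound preincubation. Inhibition derives from the 15-min fluorescence increase at 37C.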
# [1] = test system: Zika virus NS2B-NS3 protease (linked construct); assay: 384 well plate NINDS Rhodamine confirmatory qHTS for Zika virus inhibitors (AID 1347164);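 further: fluorescence from protease cleavage of Ac-LKRR-rhodamine 110 substrate; potency means the concentration at half of the fitted maximal effect; nearly all actives have a fitted effect of over 65% in size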
# Procedure, shortened: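 Fluorescence at 485/538 nm was measured 25 minutes after adding 10 microM Ac-LKRR-Rd substrate, in the dark at room temperature. The protease (5, 30 or 60 nM final) had been preincubated ~15 minutes with compound; aprotinin as control.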
# [2] = Tertiary RLuc qRT-PCR qHTS assay for Zika virus inhibitors (AID 1347169); further: nearly all actives have a fitted effect of over 55% in size; further: potency means the concentration at half of the fitted maximal effect; on activity change, negative = inhibition: top concentration of the series differs between compounds
# Procedure, shortened: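 Orthogonal cell-based readout: luminescence measured 1-1.5 hrs after adding live-cell Renilla substrate to Vero cells that had been infected with ZIKV-RLuc (MOI 1-2) post-compound, incubated 48-72 hrs at 37 degrees C.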
# [3] = test system: Zika virus NS2B-NS3 protease; assay: Primary screen GU AMC qHTS for Zika virus inhibitors (AID 1347154); further: nearly all actives have a fitted effect of over 70% in size
# Procedure, shortened: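 Fluorogenic AMC-substrate cleavage by noncovalent NS2B-NS3 protease complex (25 nM, pH 8.0 Tris buffer with Tween 20) followed for 15 minutes at room temperature (~20% conversion). Percent inhibition from ex340/em450 signal change, fitted by 4-parameter Hill equation.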
# [4] = test system: Zika virus NS2B-NS3 protease (unlinked complex); assay: Confirmatory screen GU AMC qHTS for Zika virus inhibitors (AID 1347153); further: nearly all actives have a fitted effect of over 70% in size;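 on potency: enzyme at 25 nM with substrate at 10 µM below its Km of 18.3 µM; potency means the concentration at half of the fitted maximal effect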
# Procedure, shortened: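 Noncovalent NS2B hydrophilic domain/NS3 protease complex (25 nM) in 10 mM Tris-HCl pH 8.0, 0.01% Tween 20 was preincubated 15 min at room temperature with compounds. Then 10 µM AMC substrate (Km 18.3 µM) was added; fluorescence was read over 15 min and fitted to a 4-parameter Hill equation.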
# [5] = Confirmatory screen NINDS Rhodamine qHTS for Zika virus inhibitors (AID 1347161); further: potency means the concentration at half of the fitted maximal effect; nearly all actives have a fitted effect of over 60% in size
# Procedure, shortened: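 Each compound, titrated, sat 15 min with 25 nM linked protease before 1.5 microM Rhodamine110 substrate went in. Fluorescence gain over the next 15 min, in pH 8.0 Tris with Tween 20, gave Hill-fitted curves.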
# [6] = Primary qHTS for small molecule stabilizers of the endoplasmic reticulum resident proteome: Secreted ER Calcium Modulated Protein (SERCaMP) assay (AID 1508630)
# Procedure, shortened: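 The SH-SY5Y reporter protocol was run at 3 concentrations up to 38.3 uM (primary) or 11 concentrations (follow-up): 16 h compound, 100 nM thapsigargin for 4 h, then extracellular luciferase luminescence.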
# [7] = molecular target: Glutathione peroxidase 1 (Homo sapiens) (UniProt P07203); assay: Primary qHTS Assay for Inhibitors of Recombinant Selenoprotein Glutathione Peroxidase 1 (GPX1) (AID 1845191); further: nearly all actives have a fitted effect of over 65% in size
# Procedure, shortened: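 NADPH consumption tracked by fluorescence at 340/450 nm between t=0 and t=15 min, room temperature. Final mix: 10 nM GPX1, 100 nM glutathione reductase, 1 mM GSH, 0.5 mM NADPH, 0.5 mM cumene hydroperoxide, 0.01% BSA; 30 min compound–enzyme preincubation.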
# [8] = molecular target: Cytochrome P450 3A4 (Homo sapiens) (UniProt P08684); assay: qHTS Assay for Inhibitors and Substrates of Cytochrome P450 3A4 (AID 884); further: nearly all actives have a fitted effect of over 50% in size
# Procedure, shortened: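 Luminescent readout of luciferin produced by CYP3A4 (20 nM) dealkylation of Luciferin-PPXE, 25 uM (its KM). NADPH-driven reaction ran 60 min at RT after 10 min compound preincubation; data scaled to 57 uM ketoconazole as 100% inhibition.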
# [9] = Confirmation and Secondary Assay for Modulators of Hemoglobin Beta Chain Splicing at IVS2 654 locus (AID 910);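 further: HeLa cells stably carrying EGFP split by mutant beta-globin IVS2-654 intron; per-well total GFP intensity by laser scanning cytometry after 2-day treatment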
# Procedure, shortened: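 Readout: per-well total peak green fluorescence (488 nm ex, 500–520 nm em) from objects 5–250 µm, reflecting correct splicing of an EGFP-654 reporter. Compounds were applied for 2 days at 37 °C to overnight-plated HeLa EGFP-654 cells; controls were DMSO and 500 nM IVS2-654 PNA.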
# [10] = Confirmation and Secondary Assay for Modulators of Hemoglobin Beta Chain Splicing at IVS2 705 locus (AID 930);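 further: HeLa cells stably expressing the EGFP-705 splicing reporter; GFP fluorescence per well restored by corrected splicing of the IVS2-705 intron in EGFP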
# Procedure, shortened: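 First, HeLa EGFP-705 cells are seeded at 500/well in Optimem with 2% FCS and left overnight. Next, compound or DMSO is added for 2 days. Finally wells are laser-scanned and total peak GFP intensity scored.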
# [11] = qHTS Assay for Lipid Storage Modulators (AID 1519; calls by dose curve); settings: Drosophila S3 cells, BODIPY lipid droplet/cell ratio, laser cytometry, cells loaded with oleic acid
# Procedure, shortened: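 Cells seeded at 5,000 per well were treated with compounds over a concentration series and loaded with oleic acid (400 uM, as added). Lipid droplet fluorescence (488 nm excitation, 500-530 nm channel) was read by laser-scanning cytometry and normalized to 20 uM Triacsin C.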
# [12] = molecular target: Ubiquitin carboxyl-terminal hydrolase 1 (Homo sapiens) (UniProt O94782); assay: Inhibitors of USP1/UAF1: Pilot qHTS (AID 504865); further: potency means the concentration at half of the fitted maximal effect; nearly all actives have a fitted effect of over 35% in size
# Procedure, shortened: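 Deubiquitinase activity followed as kinetic rhodamine fluorescence release from 150 nM Ub-Rho. 1 nM USP1/UAF1 with compound, after 15 min room-temperature preincubation, in HEPES pH 7.8 buffer containing TCEP, EDTA, BSA and Tween-20.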
# [13] = test system: Zika virus NS2B-NS3 protease (linked); assay: 384 well plate NINDS AMC confirmatory qHTS for Zika virus inhibitors (AID 1347163); further: potency means the concentration at half of the fitted maximal effect; nearly all actives have a fitted effect of over 50% in size
# Procedure, shortened: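 Fluorescence at 355/460 nm was read after 25 minutes of cleavage of 30 microM Ac-VKTGKR-AMC at room temperature, in the dark. Before substrate addition, compounds (up to 1 mM final) sat ~15 minutes with 5, 30 or 60 nM linked protease. Signals were normalized to no-enzyme and no-inhibitor wells.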
# [14] = Vero cells viability qHTS for Zika virus inhibitors (AID 1347167)
# Procedure, shortened: (§1)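 Luminescent ATP readout (CellTiter Glo) after 30 min at 37 degrees C gives viability; cells in DMEM + 4% FBS were treated 24 to 48 hours with compound, following overnight attachment.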
# [15] = HepG2 cells viability qHTS for Zika virus inhibitors (AID 1347168)
# Procedure, shortened: as §1
# [16] = molecular target: Rap guanine nucleotide exchange factor 3 (Homo sapiens) (UniProt O95398); assay: Confirmatory qHTS for antagonist of cAMP-regulated guanine nucleotide exchange factor 3 (EPAC1) (AID 1645880); further: potency means the concentration at half of the fitted maximal effect; nearly all actives have a fitted effect of over 55% in size
# Procedure, shortened: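 Released BODIPY-GDP fluoresces less than Rap1-bound BODIPY-GDP; the signal is followed at 480/540 nm at 5-min intervals over 30 min, after 5 min at room temperature. Reactions contain 100 nM EPAC1, 250 nM RAP1B-BODIPY-GDP and 50 uM GDP; results are normalized to ATA and DMSO.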
# [17] = molecular target: Rap guanine nucleotide exchange factor 3 (Homo sapiens) (UniProt O95398); assay: Confirmatory qHTS for agonist of cAMP-regulated guanine nucleotide exchange factor 3 (EPAC1) (AID 1645881);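 further: EPAC1 catalysed release of BODIPY-GDP from Rap1B seen as fluorescence loss; nearly all actives have a fitted effect of over 75% in size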
# [18] = molecular target: Rap guanine nucleotide exchange factor 4 (Homo sapiens) (UniProt Q8WZA2); assay: Confirmatory qHTS for agonist of cAMP-regulated guanine nucleotide exchange factor 4 (EPAC2) (AID 1645884);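 further: nucleotide exchange releases bodipy-GDP from Rap1 and this lowers its fluorescence; nearly all actives have a fitted effect of over 65% in size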
# [19] = molecular target: Rap guanine nucleotide exchange factor 4 (Homo sapiens) (UniProt Q8WZA2); assay: Confirmatory qHTS for antagonist of cAMP-regulated guanine nucleotide exchange factor 4 (EPAC2) (AID 1645885); further: nearly all actives have a fitted effect of over 25% in size
# [20] = ZIKV-mCherry secondary qHTS for Zika virus inhibitors (AID 1347158); further: potency means the concentration at half of the fitted maximal effect
# Procedure, shortened: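 Percent infection is the share of Hoechst-identified Vero nuclei with mCherry signal above 450 RFU (3 SD over negative controls). Cells were infected with recombinant ZIKV-mCherry at MOI 1 after compound addition and imaged 48–72 h later.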
# [21] = test system: Zika virus NS2B-NS3 protease (linked construct); assay: Confirmatory screen NINDS AMC qHTS for Zika virus inhibitors (AID 1347152); further: nearly all actives have a fitted effect of over 70% in size; further: potency means the concentration at half of the fitted maximal effect; on activity change, negative = inhibition: top concentration of the series differs between compounds
# Procedure, shortened: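 IC50s from 4-parameter Hill fits of percent inhibition, based on AMC fluorescence gain (340/450 nm) over 15 min with 10 microM Bz-Nle-KRR-AMC. Enzyme: 1 nM linked NS2B-NS3 in Tris-HCl pH 8.0; 15-min compound preincubation.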
# Chain of Furin (Homo sapiens) (P09958 whole entry, looked up): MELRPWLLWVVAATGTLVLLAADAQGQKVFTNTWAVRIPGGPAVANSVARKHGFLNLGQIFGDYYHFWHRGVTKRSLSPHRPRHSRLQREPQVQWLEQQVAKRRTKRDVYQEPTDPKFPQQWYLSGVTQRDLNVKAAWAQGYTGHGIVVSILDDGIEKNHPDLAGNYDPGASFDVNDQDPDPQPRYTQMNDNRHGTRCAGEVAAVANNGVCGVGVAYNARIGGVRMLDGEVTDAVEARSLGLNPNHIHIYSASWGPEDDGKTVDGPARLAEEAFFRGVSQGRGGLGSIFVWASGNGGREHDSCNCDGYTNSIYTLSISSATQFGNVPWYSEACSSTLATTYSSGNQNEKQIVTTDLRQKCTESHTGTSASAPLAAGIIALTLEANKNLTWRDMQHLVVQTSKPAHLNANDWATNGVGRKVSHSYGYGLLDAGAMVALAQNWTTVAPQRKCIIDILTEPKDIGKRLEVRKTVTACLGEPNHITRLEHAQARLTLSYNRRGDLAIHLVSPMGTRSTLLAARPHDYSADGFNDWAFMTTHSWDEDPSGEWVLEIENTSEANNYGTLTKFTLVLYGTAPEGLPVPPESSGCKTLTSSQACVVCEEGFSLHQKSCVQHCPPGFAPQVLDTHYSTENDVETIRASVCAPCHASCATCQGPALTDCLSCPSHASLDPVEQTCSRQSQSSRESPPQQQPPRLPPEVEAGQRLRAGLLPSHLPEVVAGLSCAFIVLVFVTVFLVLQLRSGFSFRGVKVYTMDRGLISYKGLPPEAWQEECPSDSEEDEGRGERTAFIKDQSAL
# Chain of Cytochrome P450 3A4 (Homo sapiens) (P08684 whole entry, looked up): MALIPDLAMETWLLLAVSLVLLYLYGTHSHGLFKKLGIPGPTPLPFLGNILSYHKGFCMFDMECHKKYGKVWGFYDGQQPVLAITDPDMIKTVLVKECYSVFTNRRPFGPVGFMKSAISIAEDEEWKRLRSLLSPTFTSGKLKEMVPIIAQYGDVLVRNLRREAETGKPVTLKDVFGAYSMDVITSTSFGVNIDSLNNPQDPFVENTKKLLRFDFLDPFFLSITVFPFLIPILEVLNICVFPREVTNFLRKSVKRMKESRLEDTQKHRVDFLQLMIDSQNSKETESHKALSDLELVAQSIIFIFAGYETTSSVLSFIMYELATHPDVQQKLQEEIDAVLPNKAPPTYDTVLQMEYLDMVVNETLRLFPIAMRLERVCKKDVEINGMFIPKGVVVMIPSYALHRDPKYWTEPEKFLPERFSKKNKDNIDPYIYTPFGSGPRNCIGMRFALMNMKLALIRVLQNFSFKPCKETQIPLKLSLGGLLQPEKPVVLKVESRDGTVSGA
# Chain of Rap guanine nucleotide exchange factor 4 (Homo sapiens) (Q8WZA2 whole entry, looked up): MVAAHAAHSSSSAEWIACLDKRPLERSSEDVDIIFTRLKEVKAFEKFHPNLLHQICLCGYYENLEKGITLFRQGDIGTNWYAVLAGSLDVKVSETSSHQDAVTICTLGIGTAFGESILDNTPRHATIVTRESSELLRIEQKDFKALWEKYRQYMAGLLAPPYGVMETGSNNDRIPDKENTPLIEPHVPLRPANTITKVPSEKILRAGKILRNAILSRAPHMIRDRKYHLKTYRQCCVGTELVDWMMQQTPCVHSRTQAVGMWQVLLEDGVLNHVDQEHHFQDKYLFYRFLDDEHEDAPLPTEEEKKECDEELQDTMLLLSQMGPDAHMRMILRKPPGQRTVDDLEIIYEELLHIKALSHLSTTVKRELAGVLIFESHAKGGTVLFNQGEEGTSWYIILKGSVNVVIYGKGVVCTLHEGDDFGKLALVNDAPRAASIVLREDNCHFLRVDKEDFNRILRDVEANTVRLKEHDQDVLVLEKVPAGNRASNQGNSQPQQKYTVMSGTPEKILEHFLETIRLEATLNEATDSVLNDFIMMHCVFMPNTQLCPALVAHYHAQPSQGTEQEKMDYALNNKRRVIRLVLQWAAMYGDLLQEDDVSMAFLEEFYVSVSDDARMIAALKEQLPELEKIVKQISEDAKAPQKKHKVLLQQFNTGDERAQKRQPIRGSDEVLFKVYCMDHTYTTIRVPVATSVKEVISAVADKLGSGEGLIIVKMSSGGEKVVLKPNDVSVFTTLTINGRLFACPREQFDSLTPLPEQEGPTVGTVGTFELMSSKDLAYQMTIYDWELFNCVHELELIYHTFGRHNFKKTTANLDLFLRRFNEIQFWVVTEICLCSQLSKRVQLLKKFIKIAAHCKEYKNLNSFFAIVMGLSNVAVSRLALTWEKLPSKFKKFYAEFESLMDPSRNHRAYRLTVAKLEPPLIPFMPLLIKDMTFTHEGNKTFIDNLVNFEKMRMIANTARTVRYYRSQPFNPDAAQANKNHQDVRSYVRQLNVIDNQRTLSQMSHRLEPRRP
# Chain of Rap guanine nucleotide exchange factor 3 (Homo sapiens) (O95398 whole entry, looked up): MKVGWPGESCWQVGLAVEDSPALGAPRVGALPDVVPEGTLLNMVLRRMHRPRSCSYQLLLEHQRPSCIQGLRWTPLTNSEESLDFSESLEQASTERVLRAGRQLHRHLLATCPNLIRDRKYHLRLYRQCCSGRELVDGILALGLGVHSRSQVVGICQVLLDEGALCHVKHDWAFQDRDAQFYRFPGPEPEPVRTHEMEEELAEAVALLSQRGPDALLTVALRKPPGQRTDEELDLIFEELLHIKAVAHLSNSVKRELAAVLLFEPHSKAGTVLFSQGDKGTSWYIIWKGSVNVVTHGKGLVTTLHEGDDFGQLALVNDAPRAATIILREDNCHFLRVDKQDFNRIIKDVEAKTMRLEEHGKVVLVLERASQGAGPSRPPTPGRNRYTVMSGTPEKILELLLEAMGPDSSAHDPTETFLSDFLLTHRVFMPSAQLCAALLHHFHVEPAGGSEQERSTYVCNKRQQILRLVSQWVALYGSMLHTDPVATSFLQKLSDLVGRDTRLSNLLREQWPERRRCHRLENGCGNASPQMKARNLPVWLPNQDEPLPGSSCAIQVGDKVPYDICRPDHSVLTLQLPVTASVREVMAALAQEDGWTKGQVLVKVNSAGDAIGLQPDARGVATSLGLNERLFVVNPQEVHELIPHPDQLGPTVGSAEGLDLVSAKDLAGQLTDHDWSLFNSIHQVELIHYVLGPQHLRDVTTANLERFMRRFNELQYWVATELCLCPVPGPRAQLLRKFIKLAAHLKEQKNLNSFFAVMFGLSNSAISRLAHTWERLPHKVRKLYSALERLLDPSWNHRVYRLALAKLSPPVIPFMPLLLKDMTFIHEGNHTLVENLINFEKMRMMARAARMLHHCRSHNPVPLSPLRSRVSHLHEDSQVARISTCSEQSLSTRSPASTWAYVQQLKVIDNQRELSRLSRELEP
# Chain of Glutathione peroxidase 1 (Homo sapiens) (P07203 whole entry, looked up): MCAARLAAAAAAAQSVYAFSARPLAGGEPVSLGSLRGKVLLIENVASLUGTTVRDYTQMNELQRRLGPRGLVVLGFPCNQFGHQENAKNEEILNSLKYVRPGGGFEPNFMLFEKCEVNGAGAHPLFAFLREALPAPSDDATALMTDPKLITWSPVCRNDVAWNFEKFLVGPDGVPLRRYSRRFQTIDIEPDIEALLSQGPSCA
# Chain of Ubiquitin carboxyl-terminal hydrolase 1 (Homo sapiens) (O94782 whole entry, looked up): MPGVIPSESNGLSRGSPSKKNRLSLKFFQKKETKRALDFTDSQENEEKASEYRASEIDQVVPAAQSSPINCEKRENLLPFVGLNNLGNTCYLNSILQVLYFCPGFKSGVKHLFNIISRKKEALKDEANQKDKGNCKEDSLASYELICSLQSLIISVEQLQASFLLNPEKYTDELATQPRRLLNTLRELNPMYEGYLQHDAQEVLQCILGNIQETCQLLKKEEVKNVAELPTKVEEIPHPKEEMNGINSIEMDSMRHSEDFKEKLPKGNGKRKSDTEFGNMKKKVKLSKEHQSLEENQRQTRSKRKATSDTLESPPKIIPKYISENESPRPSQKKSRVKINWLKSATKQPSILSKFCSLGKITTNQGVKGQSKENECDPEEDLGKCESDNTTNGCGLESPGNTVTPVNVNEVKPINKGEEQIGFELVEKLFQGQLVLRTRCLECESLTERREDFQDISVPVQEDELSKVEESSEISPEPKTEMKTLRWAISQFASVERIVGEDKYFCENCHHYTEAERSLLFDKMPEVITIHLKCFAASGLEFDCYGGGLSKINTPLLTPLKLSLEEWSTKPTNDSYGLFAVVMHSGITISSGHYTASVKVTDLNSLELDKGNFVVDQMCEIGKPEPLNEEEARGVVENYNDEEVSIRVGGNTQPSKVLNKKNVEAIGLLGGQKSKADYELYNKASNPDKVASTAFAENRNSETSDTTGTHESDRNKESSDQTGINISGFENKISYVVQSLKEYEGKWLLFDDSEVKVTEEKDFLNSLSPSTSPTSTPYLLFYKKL
smiles,measurement,setting,value
CCCCc1nn2c(=O)cc(COC(=O)c3ccc(NC(=O)CCc4ccccc4)cc3)nc2s1,Potency,Furin (Homo sapiens),inactive
same,Potency,[1],25.1 µM (active)
same,Potency,[2],inactive
O=C(O)COc1ccc(-c2nccc3c2C(=O)N(Cc2ccccc2)CC(COc2ccc4cccnc4c2)O3)cc1 (stereo unspecified),Potency,Furin (Homo sapiens),49.4 µM (active)
same,Potency,[1],44.7 µM (active)
same,Potency,[2],inactive
CCCCCCCCCCCCCCCCOCC(COP(=O)([O-])OCC[N+](C)(C)C)OC (stereo unspecified),"activity change, negative = inhibition",[3],5.04% [at 6.83 µM] (inactive)
Nc1ncnc2c1cnn2-c1ccccc1,Potency,[3],inactive
COC(=O)[C@H](CCCN=C(N)N)NC(=O)CCCc1c(-c2ccccc2)[nH]c2c(F)cc(F)cc12,Potency,[3],inactive
CO[C@H]1C[C@@H](O[C@@H]2/C(C)=C/C[C@@H]3C[C@@H](C[C@]4(CC[C@H](C)[C@@H](C5CCCCC5)O4)O3)OC(=O)[C@@H]3C=C(C)/C(=N/O)[C@H]4OC/C(=C\C=C\[C@@H]2C)[C@]43O)O[C@@H](C)[C@H]1O,Potency,[4],inactive
same,Potency,[5],22 µM (active)
same,Potency,[6],inactive
same,Potency,[7],inactive
O=C(NCCCN1CCCCCC1)C(c1ccccc1)C1CCCCC1 (stereo unspecified),Potency,[3],inactive
Cc1nn(C)c2nc(NNC(=O)Nc3cc(Cl)nc(Cl)c3)cc(C(C)C)c12,Potency,[3],inactive
CC(C)=CCCC1(C)C=Cc2c(O)c3c(c(CC=C(C)C)c2O1)OC12C(=CCCC1C(C)(C)O[C@@]2(C/C=C(\C)C(=O)O)C(=O)O)C3=O (stereo partly specified),Potency,[8],inactive
same,outcome,[9],inactive
same,outcome,[10],inactive
same,"activity change, negative = inhibition",[11]; at 57.5 µM (top of the series),7.82% (inactive)
same,max response,[11]; measured here: cell count channel max response,0.914%
same,max response,[11]; measured here: lipid channel max response,7.86%
same,Potency,[12],79.4 µM (active)
same,Potency,[4],19.2 µM (active)
same,Potency,[5],1.39 µM (active)
same,Potency,[13],158 µM (active)
same,Potency,[1],22.4 µM (active)
same,Potency,[14],inactive
same,Potency,[15],inactive
same,Potency,[6],inactive
same,Potency,[16],55.9 µM (active)
same,outcome,[17],inactive
same,outcome,[18],inactive
same,Potency,[19],inactive
O=C1NN(C(=O)Nc2ccc(Br)cc2)C(c2ccccc2)C1c1ccccc1 (stereo unspecified),Potency,[3],inactive
COc1ccc(CCCn2ncc3c2nc(N)n2nc(-c4ccco4)nc32)cc1,Potency,[3],inactive
CN(C)[C@@H]1C(=O)C(C(=O)NCN2CCCC2)=C(O)[C@@]2(O)C(=O)C3=C(O)c4c(O)cccc4[C@@](C)(O)[C@H]3C[C@@H]12,Potency,[4],9.61 µM (active)
same,Potency,[5],1.97 µM (active)
same,Potency,[14],inactive
same,Potency,[15],inactive
same,Potency,[6],inactive
COc1cc(O)c2c(=O)cc(-c3ccc(OC)c(-c4c(O)cc(O)c5c(=O)cc(-c6ccc(O)cc6)oc45)c3)oc2c1,Potency,[8],inactive
same,Potency,[4],44.1 µM (active)
same,Potency,[20],11.2 µM (active)
same,Potency,[13],35.5 µM (active)
same,Potency,[1],112 µM (active)
same,Potency,[2],16.5 µM (active)
COc1ccccc1-c1ccnc(N[C@H]2CO[C@H]3[C@@H]2OC[C@@H]3NS(=O)(=O)c2ccc3ccccc3c2)n1,Potency,[21],inactive
same,Potency,[4],inactive
same,Potency,[2],16.5 µM (active)
O=C(O)CCC/C=C\C[C@@H]1C(/C=C/[C@@H](O)COc2cccc(C(F)(F)F)c2)[C@@H](O)C[C@@H]1O (stereo partly specified),"activity change, negative = inhibition",[3],0.372% [at 6.83 µM] (inactive)
Clc1cc(OCc2nnc3sc(Cc4ccccc4)nn23)c(Cl)cc1OCc1nnc2sc(Cc3ccccc3)nn12,Potency,[21],12.6 µM (active)
same,Potency,[5],3.55 µM (active)
same,Potency,[13],28.2 µM (active)
same,Potency,[1],7.94 µM (active)
same,Potency,[2],inactive
O=C1CC2(CCCC2)CC(=O)N1CCCCNCC1COc2ccccc2O1 (stereo unspecified),Potency,[3],inactive
Cc1cc2nc3c(=O)[nH]c(=O)nc-3n(C)c2cc1C=O,Potency,[3],inactive
O=C(O)c1cc(Oc2ccc([N+](=O)[O-])cc2)cc(Oc2ccc([N+](=O)[O-])cc2)c1,Potency,[3],inactive
O=S(=O)(N[C@H]1CO[C@H]2[C@@H]1OC[C@@H]2n1nnnc1-c1ccc2c(c1)OCO2)c1ccc2ccccc2c1,Potency,[21],inactive
same,Potency,[4],inactive
same,Potency,[2],inactive
